Data published in PubChem BioAssay AID2289 (National Center for Advancing Translational Sciences (NCATS), 2010).
Out of some 340,000 compounds screened, about 3,300 (0.97%) were called active. Not shown: some 9% with an inconclusive outcome. Calls follow the shape of the dose curve; as a rule, active = well fitted inhibition curve with a large enough effect; inconclusive = small, poorly fitted or top-dose-only effect, or effect the other way; inactive = flat fitted curve, though single readings scatter. Some of the results follow.

Assay: qHTS Assay for Modulators of miRNAs and/or Inhibitors of miR-21; also: nearly all actives have a fitted effect of over 55% in size
Conditions: HeLa miR-21-FLuc reporter, luciferase luminescence, 48 h; actives lower the signal
In short: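 HeLa cells endogenously expressing miR-21, stably carrying CMV-driven firefly luciferase with a downstream miR-21 binding site, 2000 cells/well. Titrations up to approximately 40 uM, 48 hours; luciferase luminescence read.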
Potency is read from the fitted curve at half-maximal effect.

Potency, active:
O=C(N/N=C/c1ccccc1F)NC1CCCCC1 10.4 µM
C/C(=N\Nc1nc(-c2ccccc2)cs1)c1cccs1 8.26 µM
COc1ccccc1/C=C/C=N/NC(=O)c1cccs1 3.69 µM
O=C(O)c1ccc(-c2nc(-c3ccc(Cl)cc3)cs2)cc1 0.414 µM
CC(C)c1ccc(NC(=O)C(c2ccccc2)N2CC(=O)Nc3ccccc32)cc1 (configuration not stated) 13.1 µM
N/C(=N\OC(=O)COc1ccc(Br)cc1Cl)c1ccncc1 0.927 µM
Cc1ccc(C(=O)C(C)OC(=O)c2ccccc2[N+](=O)[O-])cc1 (configuration not stated) 4.65 µM
O=C(O)c1ccc(N/N=C/C2=Cc3ccccc3OC2)cc1 1.17 µM
CCCOC(=O)c1c(N)sc(C(=O)OCC)c1C 14.7 µM
COc1cc(CNc2ccc(NC(C)=O)cc2)ccc1OCc1ccccc1C 7.36 µM
Cc1ccc(OCCCSc2ncccn2)cc1C 14.7 µM
COCCNc1oc(/C=C/c2ccccc2)nc1C#N 2.07 µM
Cc1ccc(O)c(-c2cc(-c3cccc(Br)c3)n[nH]2)c1 6.56 µM
CC(Cc1ccccc1)NC(=O)c1cc2ccccc2o1 (configuration not stated) 6.56 µM
COc1ncnc2c1oc1ccccc12 8.26 µM
O=C(Nc1ccccc1)c1cc(-c2ccccc2Cl)no1 7.36 µM
Cc1cc(C(=O)NNC(=S)Nc2ccccc2C)cs1 1.65 µM
O=C(OCc1nc2ccccc2s1)c1ccco1 7.36 µM
O=C(N/N=C/C(Cl)=C/c1ccccc1)c1ccccc1F 8.26 µM
O=c1c2ccccc2nc(SCc2nc3ccccc3s2)n1CCCO 11.7 µM
NS(=O)(=O)c1ccc(N/N=C/C=C/c2ccccc2[N+](=O)[O-])cc1 3.29 µM
Cc1ccc(Cl)c(OCC(=O)N2CCc3ccccc3C2)c1 14.7 µM
CCOC(=O)N/N=C/C(Cl)=C/c1ccccc1 10.4 µM
COc1ccc(C(=O)N2CCc3ccccc32)cc1 18.5 µM
CNC(=O)c1ccc2nc(CCc3ccccc3)oc2c1 5.85 µM
O=c1[nH]c(COc2ccc(Cl)cc2Br)nc2ccccc12 3.29 µM
CCOc1cc(/C=C2\N=C3CCCCCN3C2=O)ccc1O 14.7 µM
COc1ccccc1OCC(=O)Nc1ccc2c(c1)OCCO2 8.26 µM
Cc1cccc(NC(=O)c2cc(-c3cc(C)c(C)cc3O)n[nH]2)c1 0.736 µM
Cc1ccc2oc(C(=O)N(C)Cc3ccon3)c(C)c2c1 4.14 µM
N#Cc1ccc(/C=C(\C(=O)C(=O)O)c2ccc3ccccc3n2)cc1 1.04 µM
O=C(NN=C1CCCC1)c1cccs1 1.65 µM
COc1ccc2c(c1)OC/C(=C/c1cccs1)C2=O 5.85 µM
NC1=NC(=O)/C(=C/c2cn(Cc3ccccc3)c3ccccc23)S1 9.27 µM
C=CCN(C(=O)c1oc2c(Cl)cc(C)cc2c1C)C1CCS(=O)(=O)C1 (configuration not stated) 10.4 µM
CCOC(=O)Nc1sc2c(c1C#N)CCC(C)C2 (configuration not stated) 5.21 µM
CN(c1ccccc1)c1ccc(/C=N/N2CCOCC2)cc1 1.47 µM
COc1ccc(-c2nn(-c3ccccc3)cc2C#N)cc1 4.14 µM
O=C(CCC1CCCN(C(=O)Cc2cccc(F)c2)C1)N1CCN(c2ccccn2)CC1 (configuration not stated) 16.5 µM
O=C1/C(=C/c2ccc(O)c(O)c2)Oc2cc(O)ccc21 8.26 µM
COc1cccc(CNc2nc3nc(C)c(Cl)c(C)n3n2)c1 10.4 µM
Cc1nc2cc(-c3ccc(Cl)cc3)nn2c(NCCN(C)C)c1C 5.85 µM
O=C(O)c1cccc(N/N=C/c2cccs2)c1 0.0826 µM
Cc1cccc(NC(=O)c2ccc3c(c2)OCCO3)c1C 4.65 µM
N/C(=N\NC(=O)Nc1ccc(Cl)cc1)c1ccccn1 3.29 µM
N/C(=N\OC(=O)COc1ccccc1)c1ccccn1 5.21 µM
COc1ccc2oc(-c3ccc(C)c(NC(=O)c4ccc5c(c4)OCCO5)c3)nc2c1 8.26 µM
Cc1cc(C(=O)N/N=C/c2ccccc2)c(C)o1 6.56 µM
COc1ccc2oc(=O)c(-c3nc4ccccc4o3)cc2c1 9.27 µM
N/C(=N\OC(=O)C12CC3CC(CC(C3)C1)C2)c1ccccn1 5.21 µM
COc1nccnc1NS(=O)(=O)c1ccc(NCc2cc(Br)ccc2O)cc1 18.5 µM
COCCN(CCOC)S(=O)(=O)c1ccc(C(=O)Nc2sc3c(c2C(N)=O)CCCCC3)cc1 5.21 µM
CCOC(=O)c1cn[nH]c1NC(=S)Nc1ccc(Cl)cc1 0.656 µM
Cc1nc2sc(-c3ccccc3)cc2c(=O)n1/N=C/N(C)C 3.29 µM
O=C(/C=C\Nc1ccc(Br)cc1)c1cccnc1 1.31 µM
COc1cc(/C=C2\Oc3cc(O)ccc3C2=O)ccc1O 5.21 µM
Cc1ccc(/C=N/Nc2ncc(Cl)cc2Cl)s1 3.69 µM
CCOC(=O)c1c(C)[nH]c(N=Nc2cccc(OC)c2)c1C 0.927 µM
CCCc1nnc(NC(=O)Nc2ccccc2OC)s1 16.5 µM
O=C(CSc1ccccc1)NC1CCCCCC1 14.7 µM
Cc1ccc(-c2nc3ccccc3s2)cc1NC(=S)NC(=O)c1cccc2ccccc12 4.65 µM
C/C(=N/NC(=O)c1ccccc1)C(=O)O 2.93 µM
O=C(CSc1nnc(-c2ccc(C(F)(F)F)cn2)o1)Nc1cccc(Cl)c1 4.14 µM
O=C(NC1CCCC1)c1cc(-c2ccc(Cl)cc2Cl)on1 5.21 µM
CC(=O)c1sc(NC(=O)c2ccc(C)c(C)c2)nc1C 0.585 µM
COc1cccc(C(=O)/C=C/Nc2ccc(S(=O)(=O)Nc3ncccn3)cc2)c1 11.7 µM
Cc1oc(C(C)(C)C)cc1C(=O)Nc1ccc(C(=O)O)cc1 8.26 µM
COc1ccc2cc3cc(C(=O)N4CCCC(C)C4)oc3nc2c1 (configuration not stated) 1.04 µM
O=C1C(C=NCCN2CCOCC2)=C(O)c2ccccc21 8.26 µM
CCS(=O)(=O)N1Cc2ccccc2CC1C(=O)Nc1nc2ccc(F)cc2s1 (configuration not stated) 4.65 µM
COc1cccc(C(=O)/C=C/Nc2ccc(S(=O)(=O)Nc3onc(C)c3C)cc2)c1 13.1 µM
CCn1cnc2cc(NCc3ccc(Br)cc3)ccc21 3.29 µM
Cc1ccc2nc3c(cc(S(=O)(=O)c4ccccc4)c(=N)n3Cc3ccco3)c(=O)n2c1 5.85 µM
O=C(Nc1ccc(N2CCOCC2)cc1)c1nc2ccccc2s1 0.0826 µM
COc1ccc(/C=N/Nc2ccc(C(=O)O)cc2)cc1Br 0.104 µM
CN(/N=C/c1ccc2c(c1)OCO2)c1ccccc1 6.56 µM
COc1cccc2[nH]c(=O)c(-c3ccccc3)cc12 1.65 µM
Cc1ccc(-c2cc(C(=O)Nc3cccnc3)[nH]n2)c(O)c1C 2.93 µM
CCc1ccc(OCC(=O)N2CCc3ccccc32)cc1 4.65 µM
Cc1ccc(OC(=O)c2cccc(S(=O)(=O)N3CCCC3)c2)c(-n2nc3ccccc3n2)c1 2.61 µM
COc1cc(C)ccc1OCCOc1ccccc1Cl 14.7 µM
COc1ccc(-c2csc(N3CCSCC3)n2)cc1 10.4 µM
Cc1ccc(-c2nnc(/C=C/c3ccccc3)o2)cc1 0.329 µM
CC(=O)c1c(C)[nH]c(C(=O)Nc2ccc(Cl)cc2F)c1C 2.07 µM
Cc1cccc(NC(=O)C2Cc3ccccc3O/C2=N\O)c1 (configuration not stated) 14.7 µM
O=C(COc1ccccc1F)Nc1ccc(-c2nc3ccccc3s2)cc1 1.47 µM
CCN(CC)C(=O)c1cc(-c2ccccc2OC)on1 13.1 µM
COc1ccc(CCc2nnc(CCC(=O)NCc3cc(C(C)C)no3)o2)cc1 14.7 µM
CCc1cc(C(=O)NNC(=S)Nc2ccccc2C)cs1 2.07 µM
COc1ccc(Cn2c(C3CC3)nc3ccc(NC(=O)C4CC4)cc3c2=O)cc1 1.47 µM
c1ccc(Nc2nnc(-c3cccnc3)s2)cc1 0.261 µM
O=C(c1ccc(-c2cccc(C(F)(F)F)c2)o1)N1CCOCC1 14.7 µM
O=C(NC1CCCC1)c1cc(-c2ccccc2Cl)on1 1.65 µM
NS(=O)(=O)c1ccc2nc(NC(=O)Nc3ccccc3F)sc2c1 0.329 µM
Cn1c(=O)c(/C=C/c2ccccc2)nc2ccccc21 2.07 µM
CCSc1ccccc1C(=O)Nc1ccc(-c2nc3ccccc3s2)c(O)c1 3.69 µM
O=C(Cn1cnc2ccccc2c1=O)c1ccc(Br)cc1 5.21 µM
COc1ccccc1C(=O)NC1=NC(c2ccc(Br)cc2)CC(=O)N1 (configuration not stated) 1.85 µM
CCCC(=O)OCC(=O)Nc1ccc(N=Nc2ccccc2)cc1 3.69 µM
CC(C)c1ccc(N(C(=O)c2ccco2)C(C(=O)NC2CCCC2)c2ccncc2)cc1 (configuration not stated) 6.56 µM
NC(=O)c1ccccc1OCc1nc2ccccc2s1 1.47 µM
OCc1cc(Br)ccc1OCc1nc2ccccc2s1 1.65 µM
Cc1cc(OCc2nc3ccccc3s2)ccc1N 1.17 µM
O=C(O)c1ccccc1OCc1nc2ccccc2s1 3.29 µM
CC(C)[C@@H](CO)NC(=O)c1ccc2c3n(nc2c1)-c1ccc(Cl)cc1CO3 1.85 µM
O=C(NCCO)c1ccc2c3n(nc2c1)-c1ccc(Cl)cc1CO3 9.27 µM
Cc1ccc2c(c1)COc1c3ccc(C(=O)NCCO)cc3nn1-2 5.21 µM
